Assay outcomes deposited in PubChem BioAssay by National Center for Advancing Translational Sciences (NCATS).
Cruzain inh noDet = inhibitors of Trypanosoma cruzi cruzain without detergent; P25779; Potency, µM, hits mostly inhibitors; 2.3% of 200,000 active; purified cruzain, Z-FR-AMC fluorescence, no detergent; AID 1476; also: nearly all actives have a fitted effect of over 40% in size
Target sequence (P25779 123-467 limits assumed): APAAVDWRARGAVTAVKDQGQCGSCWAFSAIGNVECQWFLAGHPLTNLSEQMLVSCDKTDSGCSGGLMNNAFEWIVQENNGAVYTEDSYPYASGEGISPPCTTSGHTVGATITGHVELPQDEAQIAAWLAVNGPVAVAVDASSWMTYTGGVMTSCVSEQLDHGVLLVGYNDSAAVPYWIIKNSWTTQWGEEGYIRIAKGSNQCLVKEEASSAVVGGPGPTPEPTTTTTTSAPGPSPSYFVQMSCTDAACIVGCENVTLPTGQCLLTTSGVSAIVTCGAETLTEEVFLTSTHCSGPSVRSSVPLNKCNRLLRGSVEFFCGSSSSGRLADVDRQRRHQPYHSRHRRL
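Detergent-free condition (0.00005% Triton X-100) in acetate buffer pH 5.5 with DTT. 1.5 nM enzyme and compound were pre-mixed 15 min, then 2 uM Z-FR-AMC substrate added; reaction progress from fluorescence change between first and third reads (60 s).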
Cruzain Triton = inhibitors of Trypanosoma cruzi cruzain with detergent; 0.43% of 200,000 active; AID 1478; Potency, µM, actives largely listed as inhibitors; purified cruzain, Z-FR-AMC fluorescence, 0.01% Triton; P25779; also: nearly all actives have a fitted effect of over 40% in size
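15 min RT preincubation of 1.5 nM cruzain with compound, then 2 uM Z-FR-AMC added; kinetic AMC fluorescence, 60 s delta. Triton X-100 0.01%, pH 5.5.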
Each line names hits and unclear results; the compound was inactive in the other large screens. Shown are actives, neighbours in structure and some others; about 2.4% of the full set was active somewhere. Calls follow the shape of the dose curve; as a rule, active = well fitted curve in the direction sought with a large enough effect; inconclusive = small, poorly fitted or top-dose-only effect, or another doubt; inactive = no such curve, though single readings can be large; an effect the other way counts as inactive or inconclusive.

CC1CCN(c2ccc(NC(=S)NC(=O)c3ccc(-c4cccc([N+](=O)[O-])c4)o3)cc2)CC1	Cruzain inh noDet inconclusive
COc1cccc(/C=C/C(=C2/C(=O)N(c3ccccc3)N=C2C)c2ccccc2)c1OC	none
O=C(CSc1nnc(-c2ccco2)o1)c1ccccc1	Cruzain inh noDet 15.8µM
COc1ccc(Nc2c(-c3ccco3)nc3cccc(C)n23)cc1	none
CCCCCn1c(N2CCN(c3cccc(Cl)c3)CC2)nc2c1c(=O)[nH]c(=O)n2C	Cruzain inh noDet inconclusive
COc1cc2nc(NCCc3ccc(Cl)cc3)n3nc(-c4ccccc4)nc3c2cc1OC	none
Cc1cccn2c(=O)c3cc(C(=O)NCCc4ccccc4)c(=N)n(CCCn4ccnc4)c3nc12	Cruzain inh noDet inconclusive
O=C(O)c1ccccc1C(=O)Nc1cc2c(cc1Br)-c1ccccc1C2=O	none
CCOc1ccc2[nH]c(=O)c(CN(Cc3ccco3)Cc3nnnn3Cc3ccccc3)cc2c1	none
CCNc1nc(NCc2ccc(F)cc2)c2cnn(C)c2n1	none
Cc1cc2nn(-c3ccccc3)nc2cc1NC(=O)COc1ccc(Cl)cc1	none
C#CCN1C(=O)C(O)(CC(=O)c2ccc(OC)c(OC)c2)c2cc(Br)ccc21 (configuration not stated)	none
Cc1ccc(Cl)cc1Nc1nc(-c2sc(NC(=O)c3ccco3)nc2C)cs1	Cruzain inh noDet 25µM
Cc1cc(C(=O)COc2ccc(-c3nnco3)cc2)c(C)n1Cc1ccccc1	Cruzain inh noDet 16µM
O=Cc1c(Sc2ccccc2)nc2ccccn2c1=O	none
O=C(Nc1ccc(N2CCCCC2)cc1)c1ccc(F)cc1	Cruzain inh noDet 25µM
COc1ccc(N2CCN(C(=O)CSc3nc(-c4ccc(C(C)C)cc4)no3)CC2)cc1	none
CCC(=O)Nc1nnc(Sc2ccc(N(C)C)cc2)s1	none
CCOC(=O)c1c(NC(=S)NC)sc2c1CC(C)(C)SC2	none
C=CCNC(=O)c1cc2c(=O)n3cc(C)ccc3nc2nc1NCC1CCCO1 (configuration not stated)	Cruzain inh noDet inconclusive, Cruzain Triton 22µM
CCOc1ccc(NC(=O)CSc2nnc(-c3ccc(C)cc3)c(-c3ccc(C)cc3)n2)cc1	none
COC(=O)c1ccc(-n2nnc(-c3nc(-c4ccc5c(c4)OCO5)no3)c2C)cc1	none
CCCCc1ccc(NC(=O)c2ccc3c(c2)CCN3S(=O)(=O)c2ccccc2)cc1	Cruzain inh noDet inconclusive
CCC(=O)Nc1cc(-c2nc3cc(C)cc(C)c3o2)ccc1C	Cruzain inh noDet inconclusive
COc1ccc2c(c1OC)C(Cc1ccccc1)N1CCc3cc4c(cc3C1C2)OCO4 (configuration not stated)	none
O=C(c1ccc(F)cc1)c1ccc(N2CCCC2)cc1	none
COc1ccc(-c2[nH]n(-c3ccc([N+](=O)[O-])cc3)c(=O)c2C=NCc2ccc(F)cc2)cc1	Cruzain inh noDet 25.1µM
Cc1cc(=O)oc2cc(OC(C)C(=O)N3CCOCC3)ccc12 (configuration not stated)	none
COc1ccc(-c2nn(-c3ccccc3)cc2C(=O)n2nnc3ccccc32)cc1	Cruzain inh noDet 16µM
Nc1nc(NCC2CCC(CNS(=O)(=O)c3cccc4ccccc34)CC2)nc2ccccc12 (configuration not stated)	Cruzain inh noDet inconclusive
Cc1nnc(SCc2nc3ccccc3[nH]2)s1	none
Cc1cccc(C)c1NC(=O)CS(=O)(=O)c1nc(-c2ccc(Cl)cc2)cn1-c1ccccc1	Cruzain Triton inconclusive
COc1ccc(NC(=O)c2ccc3c(c2)c(C)c(C)n3Cc2ccc(F)cc2)cc1	Cruzain inh noDet inconclusive
CN1CCc2nc(NC(=O)c3cccc(S(=O)(=O)N4CCc5ccccc54)c3)sc2C1	Cruzain inh noDet 15.8µM
N#CC(C#N)=NNc1ccc2cn[nH]c2c1	Cruzain inh noDet inconclusive
COc1ccccc1CNC(=O)c1ccc(N2CCCC2)c(NC(=O)NCc2ccccc2)c1	none
Cc1ccc(S(=O)(=O)c2nnn(CC(=O)Nc3ccccc3C)c2N)cc1	none
Cc1ccc(-c2cc(C(=O)NCc3ccccc3)c3c(-c4ccc(C)cc4)[nH]nc3n2)cc1	none
Cc1c(C(=O)Nc2nc(-c3ccc(F)cc3)ns2)oc2ccc(Br)cc12	none
COc1cc2c(cc1NS(=O)(=O)c1cccc(C#N)c1)n(C)c(=O)n2C	none
Cc1ccc(C(c2nnnn2C2CCCCC2)N2CCc3ccccc32)cc1 (configuration not stated)	Cruzain inh noDet 25µM
Cc1cc(N2CCCCC2)nc2ccc(NC(=O)/C=C/c3ccc(OCCC(C)C)cc3)cc12	none
Fc1ccc(N2CCN(c3ncnc4onc(-c5ccc(Cl)cc5)c34)CC2)cc1	none
Cc1cccc(NC(=O)CS(=O)(=O)c2nc(-c3ccccc3)cn2-c2cccc(Cl)c2)c1C	Cruzain inh noDet 10µM
O=C(NCCCN1CCN(Cc2ccccc2)CC1)C1CCN(c2nnc(-n3cccc3)s2)CC1	none
Cc1ccc2nc(/C(C#N)=C/c3ccc(-c4cccc(Cl)c4)o3)[nH]c2c1	Cruzain inh noDet 12.6µM, Cruzain Triton inconclusive
O=C(CSc1nc2cc(S(=O)(=O)N3CCOCC3)ccc2o1)NC1CCCc2ccccc21 (configuration not stated)	Cruzain inh noDet 25µM
COc1ccc2c(c1)c(CC(=O)Nc1c(C)cccc1C)c(C)n2C(=O)c1ccc(Cl)cc1	none
CC(=O)Nc1c2c(nn1-c1ccc(C)cc1C)CSC2	none
O=C(NCc1ccc(F)cc1)c1cc2c(=O)n3ccccc3nc2s1	none
CCOc1ccc(C(=O)Nc2cccc(NC(=O)c3ccc(C(C)(C)C)cc3)c2)cc1Br	Cruzain inh noDet 7.9µM
CC(C)c1ccc(C2N3CCCN23)cc1 (configuration not stated)	none
COc1ccc2c(c1)c(CC(=O)Nc1ccccc1OC)c(C)n2C(=O)c1ccc(Cl)cc1	Cruzain inh noDet 15.8µM
CC1(C)C2([N+](=O)[O-])CN3CC1([N+](=O)[O-])CN(C2)C31CCCC1	none
CCOC(=O)CNCCC(=O)c1ccc(Br)cc1	Cruzain inh noDet 10µM, Cruzain Triton 25µM
O=C(NC(=S)Nc1ccccc1N1CCOCC1)c1ccco1	none
Cc1nn(Cc2ccc(Cl)c(Cl)c2)c(C)c1NC(=O)c1sc2ccccc2c1Cl	Cruzain inh noDet 16µM
CCN(CC)CCNC(=O)Cn1nc(C)c2c(C)n(-c3ccccc3)nc2c1=O	none
COc1cc(C(CC(=O)NCc2ccccc2Cl)N2Cc3ccccc3C2=O)cc(OC)c1OC (configuration not stated)	Cruzain inh noDet 16µM, Cruzain Triton inconclusive
COc1ccccc1C1C2=C(N=c3s/c(=C/c4cccc(OCC(=O)O)c4)c(=O)n31)c1ccccc1CC2 (configuration not stated)	Cruzain inh noDet inconclusive, Cruzain Triton 28µM
Cc1nn(-c2ccc(N3CCCC3)nn2)c(C)c1CCC(=O)NCc1ccccc1F	none
Cc1cccc(C2=NN(c3ccccc3)[C@H](CO)[C@H]2c2ccc(F)cc2)c1	Cruzain inh noDet inconclusive
CCOc1ccc(C(=O)Nc2cccc(NC(=O)c3ccco3)c2)cc1Cl	none
O=C(N/N=C\c1ccc(-c2ccccc2[N+](=O)[O-])o1)C1COc2cc3ccccc3cc2O1 (configuration not stated)	Cruzain inh noDet 7.94µM
COc1ccc(/C=C/C(=O)Nc2sc(Cc3ccccc3)c(C)c2C(N)=O)cc1	Cruzain inh noDet 16µM
